Data reported in PubChem BioAssay (EPA / NIEHS).
Activity calls are given as the source filed them. Rule for the calls: active = hit-call score of the fitted dose curve at least 0.9, where 1 is the maximum; inactive = score below 0.9.

molecular target: Hypoxia-inducible factor 1-alpha (Homo sapiens) (UniProt Q16665); test: ATG_HIF1a_CIS: Attagene CIS-FACTORIAL HepG2 Assay for human Hypoxia Inducible Factor 1 (HIF1A) (AID 2282951); details: HepG2 Attagene cis-factorial HIF1a reporter transcription; actives raise or lower the signal
Sequence (Q16665 whole entry, looked up): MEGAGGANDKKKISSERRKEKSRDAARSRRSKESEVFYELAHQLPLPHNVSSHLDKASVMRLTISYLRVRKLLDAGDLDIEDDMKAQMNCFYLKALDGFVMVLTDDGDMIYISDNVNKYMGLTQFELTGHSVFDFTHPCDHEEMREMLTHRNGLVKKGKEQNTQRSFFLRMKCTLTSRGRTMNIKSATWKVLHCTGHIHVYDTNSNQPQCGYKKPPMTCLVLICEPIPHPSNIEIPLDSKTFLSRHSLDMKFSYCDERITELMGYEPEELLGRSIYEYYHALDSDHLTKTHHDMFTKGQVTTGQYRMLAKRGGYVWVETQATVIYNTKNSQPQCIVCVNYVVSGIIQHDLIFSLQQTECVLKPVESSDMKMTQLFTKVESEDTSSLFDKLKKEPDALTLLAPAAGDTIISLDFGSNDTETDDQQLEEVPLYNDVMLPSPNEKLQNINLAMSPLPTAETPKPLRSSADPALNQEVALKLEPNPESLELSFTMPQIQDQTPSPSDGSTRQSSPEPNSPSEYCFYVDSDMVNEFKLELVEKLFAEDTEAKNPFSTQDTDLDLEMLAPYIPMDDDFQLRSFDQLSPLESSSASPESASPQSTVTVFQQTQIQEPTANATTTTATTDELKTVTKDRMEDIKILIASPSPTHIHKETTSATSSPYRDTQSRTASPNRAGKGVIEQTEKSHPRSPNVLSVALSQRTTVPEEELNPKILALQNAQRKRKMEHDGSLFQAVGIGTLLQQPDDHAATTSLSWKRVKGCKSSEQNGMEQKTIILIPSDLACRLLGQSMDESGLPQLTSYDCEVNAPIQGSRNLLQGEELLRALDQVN
Method: ATG_CIS is a cell-based, multiplexed-readout assay that uses HepG2, a human liver cell line, with measurements taken at 24 hours after chemical dosing in a 24-well plate.ATG_HIF1a_CIS is one of 52 assay component(s) measured or calculated from the ATG_CIS assay. It is designed to make measurements of mRNA induction, a form of inducible reporter, as detected with fluorescence intensity signals by Reverse transcription polymerase chain reaction (RT-PCR) and Capillary electrophoresis technology.Data from the assay component ATG_HIF1a_CIS was analyzed into 1 assay endpoint. This assay endpoint, ATG_HIF1a_CIS, was analyzed with bidirectional fitting relative to DMSO as the negative control and baseline of activity. Using a type of inducible reporter, measures of mRNA for gain or loss-of-signal activity can be used to understand the reporter gene at the transcription factor-level as they relate to the gene HIF1A. Furthermore, this assay endpoint can be referred to as a primary readout, because this assay has produced multiple assay endpoints where this one serves a reporter gene function. To generalize the intended target to other relatable targets, this assay endpoint is annotated to the dna binding intended target family, where the subfamily is basic helix-loop-helix protein.
Human liver HepG2 cells are transiently transfected with multiple reporter transcription units (MRTUs) in 6-well plates using FuGene 6 reagent (Roche; 3 ml FuGene/1 mg DNA). The MRTU constructs are regulated by a cis-regulating element (promoter). […] A major difference between the CIS and TRANS system is that in CIS activities of endogenous TFs are measured, whereas the TRANS assay evaluates changes in activities of exogenous, chimeric NR-Gal4 proteins. […] At the end of 24 hour incubation, total RNA was isolated using TriZol reagent (Invitrogen). The isolated RNA is then reverse-transcribed using oligo(dT) primer and Mo-MLV reverse transcriptase (Invitrogen) with DNAse I (Ambion) treatment for 30 min. The one-tenth of the produced cDNA was amplified by PCR using Taq DNA polymerase (Invitrogen) and two reporter sequence-specific primers. The PCR products were fluorescently labeled by primer extension with 6-arboxyfluorescein (6-FAM) 5'-labeled reporter sequence-specific primer (2 min at 95 C, 20 s at 68 C and 10 min at 72 C) and these products were digested with 5U of HpaI (New England Biolabs) for 2h at 37 C. The fragments were purified using Qiaquick PCR columns (Qiagen), analyzed on an ABI 3130xL genetic analyzer (Applied Biosystems) with peak positions identified by using a set of X-rhodamine (ROX)-labeled MapMarker1000 molecular weight standards (BioVentures). The raw capillary electrophoresis data was processed using Attagraph software (Attagene).

Compound	outcome	AC50
O=NN1CCCC1	inactive	
O=c1ssc(Cl)c1Cl	inactive	
Nc1cc2c3c(c1)C(c1ccccc1)=N[C@@H](NC(=O)c1cccnc1)C(=O)N3CC2	inactive	
CCOC(=O)c1ccccc1N	inactive	
CC(C)CBr	inactive	
O=[N+]([O-])c1ccccc1	inactive	
CC(C)(C)c1ccccc1OP(=O)(Oc1ccccc1)Oc1ccccc1	inactive	
CC(O)C(F)(F)C(F)(F)F (stereo not given)	inactive	
CCC1(c2ccccc2)C(=O)N=C(O)NC1=O (stereo not given)	inactive	
Nc1ccc2ccccc2c1	inactive	
CC(O)C#N (stereo not given)	inactive	
CCCCN(CCCC)SN(C)C(=O)Oc1cccc2c1OC(C)(C)C2	inactive	
C=CC(=O)OCC(F)(F)C(F)F	inactive	
O=S1(=O)OCC2C(CO1)C1(Cl)C(Cl)=C(Cl)C2(Cl)C1(Cl)Cl (stereo not given)	inactive	
CNC(=O)Oc1ccc(N(C)C)c(C)c1	inactive	
Cc1ccc(O)cc1C	inactive	
CCCCN(CC)C(=O)SCCC	inactive	
CCOP(=O)(O)C(N)=O	inactive	
N#C/C=C/c1ccccc1	inactive	
O=C(O)C(F)(F)C(F)(F)C(=O)O	inactive	

Compound	outcome	AC50
CCCCC(CC)COP(=O)(Oc1ccccc1)Oc1ccccc1 (stereo not given)		100 µM (active)
CCCCc1ccccc1		59.2 µM (active)
CCCCC(CC)COC(=O)c1c(Br)c(Br)c(Br)c(Br)c1C(=O)OCC(CC)CCCC (stereo not given)	inactive	
CCCCc1ccc(O)cc1		164 µM (active)
Cc1ccc(C(=O)Cl)cc1	inactive	
c1ccc2c(c1)Nc1ccccc1S2	inactive	
CO/N=C(/C(=O)OC)c1ccccc1COc1ccccc1C		100 µM (active)
c1cc2c3c(cccc3c1)CC2	inactive	
OCC(F)(F)OC(F)(F)C(F)(F)OC(F)(F)C(F)(F)OC(F)(F)F	inactive	
C/C(=N\NC(=O)Nc1cc(F)cc(F)c1)c1ncccc1C(=O)O	inactive	
O=C(O)C(F)(F)OC(F)(F)C(F)(F)OC(F)(F)F	inactive	
c1ccc2c(c1)sc1ccccc12	inactive	
CCC(C)(C)c1ccc(O)cc1		33.4 µM (active)
CCOP(=S)(NC(C)C)Oc1ccccc1C(=O)OC(C)C (stereo not given)	inactive	
Oc1ccccc1Br	inactive	
NNC(N)=S	inactive	
CCOC(=O)c1ccccc1C(=O)OCC	inactive	
CCOS(=O)(=O)OCC	inactive	
CCCCOCCOP(=O)(OCCOCCCC)OCCOCCCC	inactive	
Cc1ccc(N)cc1N	inactive	
